A selection: hits, their analogues and other compounds. The true share with any hit is near 27%.
CYP2C9 activ: CYP2C9 (human) activation; activation factor at 5 µM; AID 1024; hit rate 1.4% among 96,000; recombinant CYP2C9, luciferin-H conversion, luminescence; stronger effect = higher value; factor 1 = untreated enzyme, 0 = blocked; P11712;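 active = activation factor of 2 or more for CYP2C9 at a 5 µM dose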;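 note: 0 = sulfaphenazole-blocked wells and 1 = vehicle-only wells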
Target sequence (P11712 whole entry, looked up): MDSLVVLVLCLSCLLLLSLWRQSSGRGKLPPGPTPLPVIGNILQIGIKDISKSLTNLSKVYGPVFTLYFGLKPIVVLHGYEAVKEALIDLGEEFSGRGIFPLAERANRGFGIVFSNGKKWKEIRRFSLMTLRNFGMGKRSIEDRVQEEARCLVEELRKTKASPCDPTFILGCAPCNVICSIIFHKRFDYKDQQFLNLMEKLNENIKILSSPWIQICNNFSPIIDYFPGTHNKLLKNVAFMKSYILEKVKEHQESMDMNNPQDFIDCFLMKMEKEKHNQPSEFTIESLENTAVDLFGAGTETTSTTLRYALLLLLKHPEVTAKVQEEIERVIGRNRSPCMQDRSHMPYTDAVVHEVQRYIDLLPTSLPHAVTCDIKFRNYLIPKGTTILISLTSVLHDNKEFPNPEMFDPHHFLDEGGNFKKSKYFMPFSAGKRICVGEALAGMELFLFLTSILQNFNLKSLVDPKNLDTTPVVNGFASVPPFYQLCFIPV
CYP2C19 inhib: blocks human cytochrome P450 2C19; P33261; AID 778; inhibition, % at 5 µM; CYP2C19 Supersomes, luciferin-H EGE luminescence, 30 min; hit rate 21% among 96,000;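 active = CYP2C19 inhibition above a set limit at 5 µM in the primary screen, cut at about 50% in these data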;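 note: plate controls were negative control wells for no effect and 2.5 mM tranylcypromine positive control for full effect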
CYP2C9 inhib: blocks human cytochrome P450 2C9. P11712. CYP2C9 Supersomes, luciferin-H conversion, luminescence. inhibition, % at 5 µM. hit rate 20% among 96,000;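 active = blocking of liver enzyme CYP2C9 beyond about 50% at 5 µM, limit read from the data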
Cav3 T inh: inhibitors of human Cav3.2 T-type calcium channel. hit rate 4% among 100,000. O95180. B-score at 10 µM. Cav3.2-expressing cells, Fluo-4 calcium fluorescence FDSS; stronger effect = lower value;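 active = single-dose well whose peak fluorescence ratio is a statistical outlier from its plate by either plate-standardised score or position-corrected B-score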
CYP2C19 act: increases human CYP2C19 enzyme activity. P33261. recombinant CYP2C19, luciferin-H EGE luminescence; stronger effect = higher value; 0 = fully inhibited enzyme, 1 = untreated enzyme. activation factor at 5 µM. 96,000 tested, under 10 active;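 active = activation factor of at least 2 at 5 µM in the primary screen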;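 note: 0 = wells with 2.5 mM tranylcypromine and 1 = vehicle-only wells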
* marks the source's active call; other numbers are inactive results; · = no result given.

SMILES | CYP2C9 activ | CYP2C19 inhib | CYP2C9 inhib | Cav3 T inh | CYP2C19 act
N#CC1=C(N)SC(N)=C(C#N)C1c1c(Cl)cccc1Cl | 0 | 89* | 95* | 0.85 | 0.1
CCS(=O)(=O)n1nc(-c2ccc(Cl)cc2)nc1N | 0.9 | 53* | 8 | 0.49 | 0.5
CC(C)OCCCN1C(=O)c2ccccc2C1C(=O)NC1CCCCC1 (stereo unspecified) | 1 | -7 | 1 | -2.2 | 1.1
c1cc(-c2noc(CCC3CCCC3)n2)ccn1 | 0 | 99* | 96* | 0.32 | 0
COc1ccc(S(=O)(=O)NC(C)(C)C)cc1-c1nnc2c3ccccc3c(C)nn12 | 0.5 | 66* | 46 | 0.1 | 0.3
COC(=O)C1=C(C)N2C(=O)CSC2=NC1c1ccc2c(c1)OCO2 (stereo unspecified) | 0.5 | 65* | 50* | · | 0.4
C=CCn1c(NCc2ccc(N(C)C)cc2)nc2ccccc21 | 0.9 | 96* | 15 | -0.33 | 0
CCCCN(CCCNC(=O)C1CCN(S(=O)(=O)N2CCOCC2)CC1)c1ccccc1 | 0.7 | 21 | 32 | -2.1 | 0.8
CC(C)(C)OC(=O)Cn1c(=O)cnc2ccccc21 | 1.1 | 34 | -10 | -0.038 | 0.7
Fc1ccc(NC(=S)NN=C2CCCCCC2)cc1 | 0.9 | 10 | 8 | -1.5 | 0.9
Cc1cccc(N2CCN(C(=O)C(Cc3ccccc3)n3cccc3)CC2)c1C (stereo unspecified) | 1.1 | 28 | -14 | -4.7* | 0.7
CCc1nc(C)cn1S(=O)(=O)c1cc(Br)ccc1OC | 1.1 | 96* | -12 | -4.3 | 0
COc1ccc(N2C(=O)CSC23C(=O)Nc2ccccc23)cc1OC (stereo unspecified) | 0.8 | 25 | 21 | -0.93 | 0.8
COc1cccc(Nc2nc(-c3sc(NC(=O)c4ccccc4)nc3C)cs2)c1 | 0.4 | 23 | 59* | 0.012 | 0.8
Cn1c(=O)cc(SCC(=O)NCCN2CCN(c3ccccc3F)CC2)c2cc(Cl)ccc21 | 1.1 | 33 | -14 | -0.3 | 0.7
COC(=O)CSc1nnc2n1C(C)(C)Cc1ccccc1-2 | 1 | 27 | 3 | 0.78 | 0.7
Clc1ccc(Oc2cccc(/C=N/n3cnnc3)c2)cc1 | 0.3 | 91* | 66* | -0.22 | 0.1
C#CCO[C@@H]1C[C@H](n2cnc3c(NC(=O)c4ccccc4)ncnc32)O[C@@H]1CO | · | · | · | -0.83 | ·
O=C(Nc1ccccc1)N(Cc1ccc2c(c1)OCO2)Cc1nc2ccccc2c(=O)[nH]1 | 0.4 | 15 | 60* | -1.1 | 0.8
COc1cc(C2NC(=O)NC(C)=C2C(=O)OCc2ccccc2)ccc1O (stereo unspecified) | 0.6 | 30 | 41 | -0.48 | 0.7
COc1ccc2c(c1)c(C(=O)N1CCN(C)CC1)c(C)n2-c1ccccc1 | 1 | 19 | 3 | 0.8 | 0.8
O=C(c1cccc(S(=O)(=O)N2CCCC2)c1)c1nnc(-c2ccncc2)o1 | 0.1 | 78* | 90* | -0.021 | 0.2
CCN(CC)c1nc(Nc2ccccc2)nc(Oc2ccc(=O)[nH]n2)n1 | 0.8 | 11 | 24 | -1.6 | 0.9
COc1ccc(C2=CSC3=C(C(=O)c4cccc(S(=O)(=O)N(C)C)c4)CCN23)cc1 | 0.4 | 86* | 64* | -0.83 | 0.1
COc1ccc(C2CC(c3cccs3)=Nc3ccccc3S2)cc1 (stereo unspecified) | · | · | · | -2.3 | ·
SMILES | CYP2C9 activ | CYP2C19 inhib | CYP2C9 inhib | Cav3 T inh | CYP2C19 act
Cc1ccc(NC2=C(N3CCCCC3)C(=O)c3ccccc3C2=O)cc1 | 0.7 | 43 | 28 | -0.62 | 0.6
Cc1ccc(-c2ccc(/C=N/N3C(=O)C4C5C=CC(C6CC56)C4C3=O)o2)c([N+](=O)[O-])c1 (stereo unspecified) | 0.9 | 10 | 11 | -5.1* | 0.9
CC(=O)Nc1ccc(S(=O)(=O)N2CCN(Cc3ccccn3)CC2)cc1 | 0.8 | 10 | 23 | 0.29 | 0.9
N#Cc1c(NC(=O)CN2CCOCC2)oc(-c2ccccc2)c1-c1ccccc1 | 0.6 | 12 | 45 | -3.1 | 0.9
CC(=O)C[C@H]1c2cc(C(F)(F)F)ccc2S(=O)(=O)N1c1ccc(N(C)C)cc1 | · | · | · | 0.74 | ·
Cc1ccc(NS(=O)(=O)c2ccc(NC(=O)c3ccc(Br)o3)cc2)c(C)c1 | 0.3 | 8 | 67* | -2.1 | 0.9
CCN(CC)S(=O)(=O)c1ccc(NC(=O)Cn2cnc3ccccc3c2=O)cc1 | 0.3 | 44 | 67* | -0.8 | 0.6
Cc1ccc(S(=O)(=O)N2CCC(=O)N(C(COCc3cccc(Cl)c3)C(C)C)CC2)cc1 (stereo unspecified) | · | · | · | -2.1 | ·
CCCCN(CCCC)S(=O)(=O)c1ccc(NC(=O)CN2CCOCC2)cc1 | 0.1 | 72* | 91* | -1.5 | 0.3
C=CCSc1nnc(NC(=O)COc2ccc3ccccc3c2)s1 | 0.8 | 26 | 21 | -2.1 | 0.7
NC(=O)[C@@H]1CC2(CC(c3cccc(NC(=O)[C@@H]4CCC(=O)N4)c3)=NO2)CN1C(=O)Cc1ccc([N+](=O)[O-])cc1 (stereo partly specified) | · | · | · | -0.68 | ·
O=C(NCc1ccco1)C(c1ccco1)N(CCc1ccccc1)C(=O)Cn1nnc2ccccc21 (stereo unspecified) | 1 | 8 | -4 | -6.2* | 0.9
CC1(C)C(c2cccs2)=[N+]([O-])C2(CCCCC/C2=N\NC(N)=O)N1O (stereo unspecified) | 1.1 | -13 | -14 | -0.65 | 1.1
Cn1c(N2CCCC2)nc2c1c(=O)n(Cc1cccc(F)c1)c(=O)n2C | 0.2 | 2 | 81* | 1.6 | 1
Oc1ccccc1N=Nc1nc(-c2ccccc2)c(-c2ccccc2)[nH]1 | 0.5 | 24 | 54* | -0.36 | 0.8
CCOc1ccc(C(=O)NCC2CCCO2)cc1 (stereo unspecified) | 1.1 | -8 | -5 | 0.68 | 1.1
COc1ccc(CCNC(=O)CSc2nc3ccccc3o2)cc1OC | 0.1 | 80* | 88* | 0.3 | 0.2
N#Cc1c(-n2cccc2/C=N/O)sc2c1CCCC2 | 2.8* | 40 | -176 | · | 0.6
O=C(CSc1nc2ccc([N+](=O)[O-])cc2[nH]1)NCCc1ccccc1 | 0.2 | 82* | 81* | -1.5 | 0.2
CCCNC(=O)c1ccccc1NC(=O)C1COc2ccccc2O1 (stereo unspecified) | 0.7 | 59* | 31 | -2.2 | 0.4
CC(C)(C)[C@H]1C=C(C(=O)Nc2ccccc2)O[C@@H](OCCCCO)C1 | · | · | · | 1.2 | ·
COc1ccc2cc(CN(CC3CCCO3)S(=O)(=O)c3ccccc3Cl)c(=O)[nH]c2c1 (stereo unspecified) | 0 | 58* | 99* | · | 0.4
